Results as given in PubChem BioAssay AID651640 (Broad Institute, 2012).
Several values for one entry are separate records, joined by “and”; a condition that tells them apart may be missing. Equal values may be shown once. Out of some 350,000 compounds screened, about 6,000 (1.7%) were called active. Roughly 5% stayed inconclusive and do not appear here. This is one part of a sample in which actives are shown more often than they occur. Values without a mark were called inactive. Cut-off read from the data, not from the text of the source: active = CPE inhibition above about 20% (passing the limit was not always enough); inconclusive = no clear call, values can overlap the other calls; tested in BHK-21 cells.

Experiment: inhibitors of DENV2 cytopathic effect, primary screen, cell-based, plate reader, single concentration (AID 651640);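 note: 0% = median of neutral control wells and 100% = median of positive control wells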
Conditions: DENV2-infected cells, cytopathic effect rescue, at 9.99 µM, hits give high values

| SMILES | CPE inhibition |
| --- | --- |
| C[C@H](NC(=O)N(C)C[C@@H]1OCc2ccccc2-c2ccccc2C(=O)N([C@H](C)CO)C[C@@H]1C)c1ccccc1 | 3.49% |
| Cc1noc(C)c1NC(=O)N(C)C[C@H]1OCCCC[C@@H](C)Oc2ccc(NC(=O)NC(C)C)cc2C(=O)N([C@@H](C)CO)C[C@H]1C | 18% |
| CCOC(=O)/C=C/c1ccc(C(F)(F)F)cc1S(=O)(=O)NC(C)(C)C | 23.6% (active) |
| C[C@H]1CCCCO[C@H](CN(C)CC2CC2)[C@@H](C)CN([C@@H](C)CO)C(=O)c2cc(NS(C)(=O)=O)ccc2O1 | 2.25% |
| O=C(C[C@@H]1CC[C@H]2[C@@H](COC[C@@H](O)CN2C(=O)c2ccc3c(c2)OCO3)O1)NC1CCCC1 | -3.32% |
| O=C1O[C@@H](c2ccccc2)[C@@H](c2ccccc2)N2[C@@H](c3ccccc3OCCO)[C@]3(C(=O)Nc4ccccc43)[C@@H](C(=O)N3CCCCCCC3)[C@H]12 | 0.314% |
| COC(=O)[C@]12C[C@H](CC(=O)NCCCCc3ccccc3)C(=O)N(Cc3ccc4c(c3)OCO4)C1=C[C@H](C(C)(C)C)O[C@@H]2C | 1.32% |
| C[C@H]1CN([C@@H](C)CO)C(=O)Cc2cc(NC(=O)Nc3ccc(C(F)(F)F)cc3)ccc2O[C@H]1CN(C)Cc1ccc(C(=O)O)cc1 | 16.5% |
| CO[C@@H](CN(C)C(=O)c1cnccn1)[C@H](C)CN([C@H](C)CO)S(=O)(=O)c1ccc(C)cc1 | -0.652% |
| CCO[C@@H]1OC(C(=O)NCc2nc3ccccc3[nH]2)=C[C@H](C2CCCCC2)[C@H]1CCCO | 5.22% |
| CCCN1[C@H](C(=O)NC2Cc3ccccc3C2)[C@@H](CO)[C@@H]2Cn3c(cccc3=O)[C@@H]21 | -9.85% |
| Cc1cccn2c(CN(C)C3CCCc4ccccc43)c(C(=O)N3CCOCC3)nc12 (stereo unspecified) | -1.26% |
| O=C(NCCc1c[nH]c2ccccc12)c1cccc(Br)c1 | 0.922% |
| COC(=O)[C@]12C[C@H](CC(=O)NCc3ccc(C)o3)C(=O)N(CCC3=CCCCC3)C1=C[C@H](C(C)(C)C)O[C@@H]2C | 13.9% |
| O=C(c1ccccc1F)N1C[C@@H]2[C@H](c3ccccc31)[C@H](CO)N2C(=O)C1CCCC1 | -9.77% |
| COc1ccc(NC(=O)N(C)C[C@@H]2OCCCC[C@@H](C)Oc3ccc(NC(=O)NC4CCCCC4)cc3C(=O)N([C@H](C)CO)C[C@@H]2C)cc1 | 1.54% and 2.7% |
| COc1ccc(OC)c(NC(=O)N[C@H](Cc2ccccc2)C(=O)NN)c1 | -9.79% |
| COc1ccc(S(=O)(=O)Nc2ccc3c(c2)C(=O)N([C@@H](C)CO)C[C@H](C)[C@H](CN(C)S(=O)(=O)c2c(C)noc2C)OCCCC[C@@H](C)O3)cc1 | 36% (active) |
| COc1ccc(-n2nc3c(c2NC(=O)Cc2cccc(C)c2)CS(=O)C3)cc1 (stereo unspecified) | 99.5% (active) |
| O=C(C[C@H]1CC[C@@H](NC(=O)CC2CC2)[C@@H](CO)O1)NCc1ccccc1 | 3.95% |
| CCCCc1nc2cc(C(=O)N3CCCCC3CCO)ccc2o1 (stereo unspecified) | 6.93% |

| SMILES | CPE inhibition |
| --- | --- |
| CC(Oc1cccc(Cl)c1)C(=O)Nc1ccc(S(=O)(=O)Nc2ncccn2)cc1 (stereo unspecified) | 2.3% |
| CCOC(=O)/C=C/c1ccccc1O | -9.35% |
| CN(C)c1ccc2c(c1)[C@H]1C[C@H](CC(=O)O)O[C@H](CO)[C@H]1O2 | 0.102% |
| Cc1noc(C)c1NC(=O)Nc1ccc2c(c1)CC(=O)N([C@@H](C)CO)C[C@@H](C)[C@H](CN(C)C(=O)NC1CCCCC1)O2 | 1.27% |
| C[C@H]([C@@H](O)[C@@H](O)[C@@H](C)C(C)(C)C)[C@H]1CC[C@H]2C3CC[C@H]4C[C@H](OS(=O)(=O)O)[C@@H](OS(=O)(=O)O)C[C@]4(C)[C@H]3CC[C@]12C (stereo partly specified) | -2.49% |
| C[C@@H]1CCCCO[C@H](CN(C)C(=O)CCC(F)(F)F)[C@H](C)CN([C@H](C)CO)C(=O)c2cc(NC(=O)NC3CCCCC3)ccc2O1 | 0.687% |
| C[C@@H]1CN([C@H](C)CO)C(=O)c2cc(-c3cccc(C#N)c3)cnc2O[C@H]1CN(C)C(=O)C1CCC1 | 27.5% (active) |
| C[C@H](CO)N1C[C@H](C)[C@H](CN(C)C(=O)Nc2cccc(Cl)c2Cl)OCc2ccccc2-c2ccccc2C1=O | -3.92% |
| O=c1cc(-c2ccccc2)[nH]c2cc(F)ccc12 | -7.41% |
| COc1ccccc1CC1(C)C(=O)Nc2ccc(OC(F)(F)F)cc21 (stereo unspecified) | 0.818% |
| C[C@@H]1CCCCO[C@@H](CN(C)C(=O)CCC(F)(F)F)[C@@H](C)CN([C@H](C)CO)C(=O)c2cc(NC(=O)CCC(F)(F)F)ccc2O1 | 4.89% |
| OC[C@@H]1[C@H](c2ccc(C3=CCCC3)cc2)[C@H]2CN(Cc3ccncc3)CCCCN12 | 41% (active) |
| COc1ccc(/C(C)=N/NC(=O)CCC(=O)Nc2ccc(Cl)cc2Cl)c(OC)c1 | -1.9% |
| CCc1cnc(N2[C@H](C#N)[C@H](c3ccc(C4=CCCC4)cc3)[C@@H]2CO)s1 | 42.6% (active) |
| CCN(CC)S(=O)(=O)c1ccc(Cl)c(NC(=O)c2ccncc2)c1 | 2.11% |
| Cc1cc(C)n2c(Nc3c(C)cccc3C)c(CCc3ccccc3)nc2n1 | 20.8% (active) |
| CCNC(=O)C[C@H]1CC[C@@H]2[C@H](COc3ccc(NC(=O)Nc4cccc(Cl)c4)cc3C(=O)N2C)O1 | 3% |
| C[C@@H](NC(=O)C[C@@H]1CC[C@@H]2[C@H](COC[C@@H](O)CN2C(=O)Nc2cccc(F)c2)O1)c1ccccc1 | 24.3% (active) |
| COc1ccc2c3c(n(C)c2c1)[C@H](CO)N(CC1CCCCC1)CC31CCN(Cc2nccs2)CC1 | 22.7% (active) |
| C[C@H]1CN([C@@H](C)CO)S(=O)(=O)c2ccc(-c3ccncc3)cc2O[C@H]1CN(C)S(C)(=O)=O | 8.89% |
| Cc1cccc([C@@H]2[C@@H]3C(=O)N(C)C(=O)[C@@H]3[C@@H]3C(=O)Nc4ccccc4C(=O)N23)c1 | 30.1% (active) |

| SMILES | CPE inhibition |
| --- | --- |
| C/C=C/c1ccc([C@@H]2[C@H](CO)N(CC3CCCC3)C23CN(C(=O)CC)C3)cc1 | 2.47% |
| C[C@@H]1CN([C@H](C)CO)C(=O)c2cc(NC(=O)c3ccncc3)ccc2O[C@H]1CN(C)Cc1ccc(Oc2ccccc2)cc1 | -0.0445% |
| COc1ccc(N(CC(=O)N/N=C/c2cccs2)S(=O)(=O)c2ccc(OC)c(OC)c2)cc1 | 6.81% |
| CC(C)NC(=O)N1CCCCN2[C@H](CO)[C@@H](c3ccc(Br)cc3)[C@H]2C1 | -4.94% |
| C[C@H](CO)N1C[C@H](C)[C@H](CN(C)C)Oc2ncc(/C=C/c3ccccc3)cc2C1=O | -2.89% and -2.09% |
| NC1=NC[C@@H](Cc2ccc(O)cc2)N1CC1CCCCC1 | 2.56% |
| CCCNC(=O)N1[C@H](CO)[C@H](c2ccccc2)[C@H]1CNC(=O)C1CCCCC1 | -12% |
| CC(=O)NCCNC(=O)c1cc(-c2cccc3ccccc23)nc2ccccc12 | 2.13% |
| Cc1cc(C)c(-c2c(O)c3ccccc3n(C)c2=O)c(C)c1 | 72% (active) |
| C[C@@H]1CN([C@@H](C)CO)C(=O)c2cccc(NC(=O)Nc3ccc(F)cc3)c2O[C@H]1CN(C)C(=O)Nc1ccc(F)cc1 | 14.7% |
| C[C@H](CO)N1C[C@H](C)[C@H](CN(C)Cc2ccc(-c3ccccc3)cc2)Oc2ccc(NC(=O)Nc3ccc(F)cc3)cc2CC1=O | 33.6% (active) |
| O=C(N[C@H](Cc1ccccc1)C(=O)N1CCCN(Cc2cccs2)CC1)[C@H]1O[C@@H](n2ccc(=O)[nH]c2=O)[C@H](O)[C@@H]1O | -10.6% |
| C[C@@H]1CN([C@H](C)CO)C(=O)c2cccc(NC(=O)C3CCCCC3)c2O[C@@H]1CN(C)C(=O)NC1CCCCC1 | 21.7% (active) |
| COc1ccc(S(=O)(=O)N[C@H]2C=C[C@@H](CC(=O)O)O[C@@H]2CO)cc1 | -1.75% |
| O=C(NC1CCC1)[C@H]1[C@H](CO)[C@H]2Cn3c(ccc(C4=CCCCC4)c3=O)[C@@H]1N2CC1CC1 | -0.675% |
| Cc1ccc2c(c1)NC(=O)[C@@]1(C)[C@@H](c3ccccc3)[C@H]3COc4ccc(Cl)cc4[C@@H]3N1C2=O | 82.7% (active) |
| Cc1ccc(-c2ccc(CN3C(C(C)C)C(=O)N(Cc4cn(CCC5OCCO5)nn4)CCS3(=O)=O)cc2)cc1 (stereo unspecified) | 6.07% |
| O=C(CC1CC1)N1[C@@H]2CN(S(=O)(=O)c3ccccc3F)c3ccccc3[C@@H]2[C@@H]1CO | 2.67% |
| O=C(c1ccc2c(c1)OCO2)N1CC(=O)N2[C@H](C1)[C@@H](c1ccc(C#Cc3ccccc3)cc1)[C@@H]2CO | 11.6% |
